We go through 18 compounds from ChEMBL document CHEMBL3988442, “University of Dundee, Small-Polar-MMV Screening Library” (2021).

Assay [1] deals with T1, Aspartate--tRNA(Asp/Asn) ligase (Mycobacterium tuberculosis (strain ATCC 25618 / H37Rv)) (UniProt P9WFW3).
T1 sequence (whole entry): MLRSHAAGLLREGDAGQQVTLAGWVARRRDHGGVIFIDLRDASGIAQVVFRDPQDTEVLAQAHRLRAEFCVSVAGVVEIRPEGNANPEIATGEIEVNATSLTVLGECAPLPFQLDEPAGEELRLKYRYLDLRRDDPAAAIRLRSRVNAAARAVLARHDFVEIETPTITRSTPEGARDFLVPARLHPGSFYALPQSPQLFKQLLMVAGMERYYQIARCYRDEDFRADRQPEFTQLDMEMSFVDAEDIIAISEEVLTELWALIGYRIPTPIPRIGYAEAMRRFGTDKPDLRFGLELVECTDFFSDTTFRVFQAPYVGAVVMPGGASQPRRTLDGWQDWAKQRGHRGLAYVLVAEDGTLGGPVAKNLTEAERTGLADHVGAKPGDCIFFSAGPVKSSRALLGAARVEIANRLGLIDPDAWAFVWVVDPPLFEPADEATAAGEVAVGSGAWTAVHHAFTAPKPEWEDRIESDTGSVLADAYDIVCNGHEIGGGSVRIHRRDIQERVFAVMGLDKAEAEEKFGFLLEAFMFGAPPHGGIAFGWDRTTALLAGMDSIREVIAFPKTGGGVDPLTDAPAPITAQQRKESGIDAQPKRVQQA
Kind of assay: Assay for Asp RNA synthetase-1 from Mycobacterium tuberculosis. Set-up: scale not given: direction of the effect not stated beside the values. It counts as functional. The settings on record: 30 µM.

Assay [2] deals with Shiga toxin 2 (Escherichia coli O157:H7) (UniProt P09385+P09386). Put plainly: E. coli 0.157:H7 Shiga Toxin SOP - stx2 screening assay. The format is functional. Further details: scale not given: direction of the effect not stated beside the values. The conditions noted are these: 30 µM.

Regarding `CC(C)c1nnc2ccc(N3CCC(C(=O)Nc4nccs4)CC3)nn12`, the Percent Effect in assay [1] was -2.93%; in assay [2], -32.8%.

In the case of `O=C(NCc1cc[nH]n1)N1CCN(c2ccccc2Cl)CC1`, the figures for the Percent Effect in assay [1] and in assay [2] were 0.562% and 11.5%, respectively.

For `CC(=O)N1CCCN(C(=O)NCCc2cc(Cl)cc(Cl)c2)CC1`, the Percent Effect in assay [1] was -1.44%; in assay [2], -10%.

As to `O=C(NCc1cn2c(n1)CN(CC1CCOCC1)CC2)C1CCC1`, the Percent Effect in assay [1] is 0.662%; in assay [2] it was -18.2%.

As to `Cc1cccc(-c2ccc(C(=O)NCC(C)(C)C(N)=O)c(=O)[nH]2)c1`, the figures for the Percent Effect in assay [1] and in assay [2] were 7.72% and -21.6%, respectively.

As for `CCN1CCN(Cc2ccnc(-c3cccnc3)n2)CC1`, the Percent Effect in assay [1] is -0.64%; in assay [2], -13.1%.

`Cc1cnc2n(c1=O)CC(C(=O)Nc1ccccc1Cl)CS2` (stereo unspecified): the Percent Effect in assay [1] was -5.41%; in assay [2], -4.63%.

With `O=C(C1COCCO1)N1CCN(Cc2ccc3c(c2)CCO3)CC1` (stereo unspecified), the values for the Percent Effect in assay [1] and in assay [2] were 1.71% and 8.81%, respectively.

As for `Cn1cccc1C(=O)N1CCc2ncc(Cn3cccn3)n2CC1`, the Percent Effect is -0.291% in assay [1] and -19.1% in assay [2].

On to `Cc1cccn2cc(CC(=O)N3CCCC(n4cncn4)C3)nc12` (stereo unspecified), for which the Percent Effect in assay [1] was 1.06%; in assay [2], -13.1%.

As for `CCC(=O)N1CCCC1c1nccnc1Nc1nc(C)cc(C)n1` (stereo unspecified), the Percent Effect in assay [1] is 4.25%; in assay [2], -28.8%.

Turning to `CN1CCOC(CNC(=O)CCCOCCc2ccccc2)C1` (stereo unspecified), the results for the Percent Effect in assay [1] and in assay [2] were -3.72% and 1.69%, respectively.

For `CN(CC(=O)N1CCC(Oc2ccccc2)CC1)c1cnccn1`, the Percent Effect in assay [1] is 0.175%; in assay [2], -7.36%.

In the case of `COc1cc(CNCCc2nc(C)cs2)cc2c1OCCO2`, the Percent Effect was -4.99% in assay [1] and 14.4% in assay [2].

In the case of `CN(Cc1noc(C2CC2)n1)C1CCN(Cc2ccncc2)C1` (stereo unspecified), the results for the Percent Effect in assay [1] and in assay [2] were -0.189% and -32.1%, respectively.

Take `Cn1cnc2c1CCN(Cc1ccc(C(=O)N3CCCC3)cc1)C2`: the Percent Effect in assay [1] is 0.745%; in assay [2], -74.8%.

Turning to `CC(=O)N1CCC(CN2CCN(Cc3nccn3C)C(C)C2)CC1` (stereo unspecified), the Percent Effect in assay [1] worked out at 7.78%; in assay [2] it was 18.6%.

As for `Cc1[nH]ccc1C(=O)N1CCC(c2nnc(Cn3cccn3)n2C)CC1`, the Percent Effect in assay [1] was -2.14%; in assay [2], -9.29%.
